MPTP block: mitochondrial permeability transition pore inhibitors, primary screen, biochemical, isolated mouse mitochondria, absorbance; Ca2+ swelling absorbance, 30 min; inhibition, % at 10 µM; 360,000 compounds, 1.4% hits;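 active means inhibition of 50% or more, scaled per plate between neutral and stimulator controls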
NR3A LBD binder: binders of NR3A ligand-binding domain, primary screen, biophysical, differential scanning fluorimetry, uHTS; Glutamate receptor ionotropic, NMDA 3A (GRIN3A) ligand-binding domain; NR3A LBD differential scanning fluorimetry, Tm shift; 0% = protein alone, 100% = glycine-bound protein; Tm shift relative to glycine control, % at 25 µM; 340,000 compounds, 2.5% hits;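 active means melting temperature shift of at least 10% of the positive control shift, at one fixed dose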
rCAG binder: binders of r(CAG) RNA repeats, primary screen, biochemical, fluorescence; r(CAG) RNA repeat, TO-PRO-1 dye displacement fluorescence; inhibition, % at 3 µM; 370,000 compounds, 1.3% hits;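 active means inhibition above the plate cutoff, the mean of all test compounds on that plate plus 3 SD, cut at about 35% in these data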;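 further: higher means more dye released from RNA so lower well fluorescence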
FAS TE block: FAS thioesterase domain inhibitors, primary screen, biochemical, fluorescence intensity, uHTS. Fatty acid synthase (Homo sapiens), P49327. recombinant FAS-TE, OMFH fluorogenic substrate, fluorescence endpoint. inhibition, % at 15 µM. 360,000 compounds, 0.67% hits;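 active means compounds whose normalised, plate-corrected inhibition of enzyme fluorescence in the single-dose primary screen is 50% or more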
Myeloid diff MLP: induction of myeloid progenitor differentiation, primary screen, cell-based, flow cytometry, MLPCN library. 360,000 compounds, 1% hits. ER-HoxA9 myeloid progenitors, lysozyme-GFP differentiation. calls only at 10 µM;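 active means normalized GFP-positive differentiation at or above the plate's own cutoff, the solvent-only control mean plus 3 SD; inconclusive means no clear call, values can overlap the other calls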;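 further: cells exposed to compound for four days before flow analysis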
rCAG bind conf: small molecules binding CAG repeat RNA – biochemical, fluorescence, confirmation; AID 652065, 2013; inhibition, % at 3 µM; shares compounds with rCAG binder; r(CAG) RNA repeat, TO-PRO-1 dye displacement fluorescence; 4,300 compounds, 70% hits;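 active means inhibition above a per-plate cutoff, the mean inhibition of sample wells plus 3 SD, cut at about 35% in these data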;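 further: loss of TO-PRO-1 fluorescence as compound displaces dye from 1x1 AA loop RNA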
dCAG dye counter: displacement of TO-PRO-1 from CAG DNA duplex, counter-screen for rCAG RNA repeat binder project, biochemical, fluorescence, TO-PRO-1 dye, d(CAG) DNA oligo; shares compounds with rCAG binder; d(CAG) DNA oligo TO-PRO-1 dye displacement; inhibition, % at 3 µM; 4,300 compounds, 94% hits; AID 652068, 2013;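 active means inhibition above its plate's cutoff, the mean test-well inhibition plus 3 SD, cut at about 4.8% in these data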;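 further: hits displace the dye from DNA and so lower well fluorescence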
Hits are given with their value; 0 = inactive; ? = inconclusive; - = no result shown; + = active, no number. This is a sample that favours compounds with a hit; in the whole collection about 5.7% have one here.

SMILES	MPTP block	NR3A LBD binder	rCAG binder	FAS TE block	Myeloid diff MLP	rCAG bind conf	dCAG dye counter
O=C(Nc1ccc(S(=O)(=O)Nc2ncccn2)cc1)c1nn(Cc2ccccc2)c(=O)c2ccccc12	0	0	0	0	0	-	-
COc1ccc(-c2nc3c(c(SCC(=O)Nc4cccc(O)c4)n2)Cc2c(CO)cnc(C)c2O3)cc1	0	0	58	0	0	0	16
O=C(NCc1ccccc1F)c1cccc(S(=O)(=O)NCc2ccccc2)c1	0	0	0	0	0	-	-
O=S1(=O)N[C@@H](Cc2ccccc2)COc2cccc(N3CCSCC3)c21	0	-	0	0	0	-	-
Cc1cccc(S(=O)(=O)Nc2nc3ccccc3nc2NCc2ccco2)c1	0	0	44	0	0	0	7.3
NC1=NC(=O)/C(=C/c2cn(Cc3ccccc3)c3ccccc23)S1	0	0	44	0	0	0	11
C=CS(=O)(=O)c1c2cc(OC)ccc2nc2ccc(OC)cc12	0	0	0	0	-	-	-
COc1ccccc1OCCCOc1cccc(/C=C2\SC(=O)NC2=O)c1	0	0	77.7	0	0	83.2	51.1
COc1ccc(/C=C2\SC(=O)N(CCC(=O)Nc3ccc(S(=O)(=O)Nc4nccs4)cc3)C2=O)cc1	0	11.2	80.5	0	0	79.2	45.2
CC1=NN(c2ccc(C(=O)O)cc2)C(=O)/C1=C\c1ccc(OC(=O)c2cccs2)cc1	0	14	45	0	0	52	18
COC(=O)c1ccc(N2NC(=O)/C(=C/c3ccc(-c4ccc(Cl)c(C(=O)O)c4)o3)C2=O)cc1	0	0	41	0	0	69	29
Cc1cccc(C(=O)NC(C(=O)Nc2ccc(S(=O)(=O)Nc3nccs3)cc2)C(C)C)c1 (configuration not stated)	0	0	42	0	0	35	13
C[C@H](NC(=O)c1ccccc1)C(=O)OCC(=O)Nc1ccc(Cl)cn1	0	-	0	0	0	-	-
COc1cc(/C=C2\SC(=S)N(NS(=O)(=O)c3ccc(C)cc3)C2=O)cc(OC)c1OC	0	0	0	0	0	-	-
CCOc1cccc(C(=O)N(Cc2ccco2)C2CCS(=O)(=O)C2)c1 (configuration not stated)	0	0	0	0	0	-	-
O=C(O)c1cccc(NC(=S)N/N=C/c2ccccc2OCc2ccc(Br)cc2)c1	0	0	80.0	0	0	85.0	55.4
O=C(NN=Cc1ccc2c(c1)OCO2)C1CC1	0	0	0	0	0	-	-
CS(=O)(=O)N(Cc1ccc(Cl)cc1)c1ccc(C(=O)NCc2ccccn2)cc1	0	0	0	0	0	-	-
CCCCCOC(=O)Nc1ccc(S(=O)(=O)Nc2cccc([N+](=O)[O-])c2)cc1	0	28	48	0	0	45	10
C=CCn1c(CSCc2ccc(Cl)cc2Cl)nnc1SCC(=O)Nc1ccc(C(=O)O)cc1	0	0	36	0	0	53	16
Cc1cccc(N2C(=O)/C(=C/c3cccnc3)SC2=S)c1	0	0	0	0	0	-	-
CCOc1ccc(Oc2ccc(NS(=O)(=O)c3cc(C(=O)O)ccc3Cl)cc2)cc1	0	0	38	0	0	39	11
Cc1ccc(NC(=S)C2=C(O)c3ccccc3N(C)S2(=O)=O)cc1	0	0	58.6	0	0	34.9	8.7
O=C(O)CSc1nc(-c2ccccc2)nc2c1oc1ccccc12	0	0	58.8	0	0	48.5	13.6
N#Cc1c(-c2ccc(F)cc2)cc(-c2cccs2)nc1SCC(=O)O	0	0	56.2	0	0	45.3	14.2
SMILES	MPTP block	NR3A LBD binder	rCAG binder	FAS TE block	Myeloid diff MLP	rCAG bind conf	dCAG dye counter
COc1ccc(-n2c(O)c(/C=N/NS(=O)(=O)c3cc(C)ccc3C)c3ccccc3c2=O)cc1OC	0	0	49	0	+	73	33
COCCNC(=O)c1c(N)n(-c2ccccc2)c2nc3ccccc3nc12	0	0	0	0	0	-	-
Cc1ccc(S(=O)(=O)NN2C(=O)/C(=C/c3ccccn3)SC2=S)cc1	0	0	45	0	0	35	8.5
CCOC(=O)c1c(NC(=O)C2C3C=CC(C3)C2C(=O)O)sc2c1CCC(CC)C2 (configuration not stated)	0	0	38.3	0	0	64.1	23.6
O=C(NCCc1c[nH]c2ccccc12)C1CCC(=O)N(CCc2cccc(F)c2)C1 (configuration not stated)	0	0	0	0	0	-	-
COc1ccccc1-c1cc(-c2ccccc2)nc(SCC(=O)O)c1C#N	0	0	47.2	0	0	37.1	9.6
Cc1c(C(=O)O)oc2ccc(S(=O)(=O)N(CC(C)C)CC(C)C)cc12	0	0	46	0	0	0	0
CS(=O)(=O)N1CCCCC1c1cc(C(=O)NCc2ccc(Cl)c(Cl)c2)no1 (configuration not stated)	0	-	0	0	0	-	-
COc1ccc(C(=O)Nc2ccc(S(=O)(=O)Nc3onc(C)c3C)cc2)c(OC)c1	0	0	41	0	0	0	0
Cc1sc2nc(SCC(=O)OC(C)C)n(C)c(=O)c2c1C	0	0	0	0	0	-	-
CS(=O)(=O)Nc1ccc(C(=O)CC(=O)Nc2ccc([N+](=O)[O-])cc2)cc1	0	37	37	0	0	0	9.4
O=C(CCc1nc2ccccc2c(=O)[nH]1)OCC(=O)N1CCc2ccccc21	0	0	0	0	0	-	-
COc1c(C)cc(C(O)c2ncc(-c3ccc(C(F)(F)F)cc3)[nH]2)cc1C (configuration not stated)	0	-	0	0	0	-	-
O=C(C/C=N\OCc1ccc([N+](=O)[O-])cc1)Nc1ccc(Cl)cc1	0	0	0	0	0	-	-
CC(C)Oc1ccc(C(=O)N/N=C/c2ccc(-c3ccc(S(=O)(=O)Nc4ncccn4)cc3)o2)cc1	0	0	54	0	0	65	22
CC(=O)NS(=O)(=O)c1ccc(N=c2ssc3c2-c2cc(C)ccc2NC3(C)C)cc1	0	0	48.3	0	0	45.2	16.1
C/C(=N\N(c1ccccc1)c1ccccc1)c1ccco1	0	0	0	0	0	-	-
CCCN(CCC)C(=O)c1cc2c(=O)n3cccc(C)c3nc2s1	0	0	0	0	0	-	-
COc1ccc(-c2nc3ccccc3c(=O)n2CC(C)C)cc1	0	0	0	0	0	-	-
COc1cccc(/C=C2\SC(=S)N(NS(=O)(=O)c3ccc(C)cc3)C2=O)c1OC	0	-	75	0	0	66	28
COc1cc(/C=C/c2ccc3cccc(O)c3n2)c(Br)cc1O	0	-	48	0	0	45	21

High-throughput results deposited in PubChem BioAssay by several laboratories.
